D2 ag-1 – Beta-Arrestin HTS for Positive Allosteric Modulators of the Human D2 Dopamine Receptor: Agonists; actives 0.084% (n = 360,000); DiscoveRx PathHunter D2 beta-arrestin, luminescence, 90 min; 100% = 57 uM dopamine signal; activation, % (concentration not given with the values); AID 624465, 2012; in the data active = activation above about 40%
Target sequence (P14416 whole entry, looked up): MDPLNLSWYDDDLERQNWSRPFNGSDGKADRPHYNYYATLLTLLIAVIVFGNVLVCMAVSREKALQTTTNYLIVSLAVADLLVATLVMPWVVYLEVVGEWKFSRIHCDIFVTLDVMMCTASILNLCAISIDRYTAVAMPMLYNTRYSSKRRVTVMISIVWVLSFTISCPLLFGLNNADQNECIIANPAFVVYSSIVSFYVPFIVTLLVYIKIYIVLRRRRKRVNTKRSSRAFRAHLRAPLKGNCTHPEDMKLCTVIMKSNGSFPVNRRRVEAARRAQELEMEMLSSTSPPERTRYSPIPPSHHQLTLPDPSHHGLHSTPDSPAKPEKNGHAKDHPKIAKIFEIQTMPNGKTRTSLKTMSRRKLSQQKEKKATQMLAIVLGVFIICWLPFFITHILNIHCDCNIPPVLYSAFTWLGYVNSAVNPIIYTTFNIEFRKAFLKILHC
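DiscoveRx PathHunter D2 beta-arrestin cells (2,100/well) attached overnight, then compound-stimulated 90 min at 37 C in HBSS/10 mM HEPES/0.1% Tween-20 buffer; beta-galactosidase complementation read by luminescence after 1 h at ambient temperature. Dopamine 57 uM final (EC100) as control.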
D2 antag – HTS Assay for Allosteric Antagonists of the Human D2 Dopamine Receptor: Primary Screen for Antagonists; HEK293 TREx D2 cells, calcium flux, dopamine EC80; inhibition, % at 10 µM; actives 2% (n = 340,000); AID 485344, 2010; in the data active = inhibition above about 30%; inactive = below that, where a call was filed; note: 0% is about no effect
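HEK293 T-REx D2 cells, tet-induced, calcium dye no-wash. Cpd pintool add, 180 s kinetic, then EC80 DA, 180 s kinetic. Ca flux read.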
D2 ag-2 – HTS Assay for Allosteric Agonists of the Human D2 Dopamine Receptor: Primary Screen for Agonists. HEK293 T-REx D2 cells, calcium flux agonist mode. activation, % at 2 µM. actives 0.53% (n = 340,000). D(2) dopamine receptor (Homo sapiens), P14416;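 active = activation over 3 SD above normal in the single-dose calcium agonist read, cut at about 30% in these data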; note: 0% is about no effect
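Tetracycline-induced HEK293 Trex cells with D2 receptor force-coupled to calcium signaling, plated overnight at 30 C and loaded with no-wash calcium dye. Calcium flux read kinetically for 180 s after compound addition; responses flag agonists.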
D2 PAM-1 – Beta-Arrestin HTS for Positive Allosteric Modulators of the Human D2 Dopamine Receptor: Potentiators | potentiation, % (no concentration beside the values) | actives 0.23% (n = 360,000) | DiscoveRx D2 beta-arrestin cells, luminescence, 90 min; 100% = 57 uM dopamine signal | D(2) dopamine receptor (Homo sapiens), P14416; in the data active = potentiation above about 50%
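D2 cells co-treated with compound plus 50 nM dopamine (EC20) for 90 min at 37 deg C to detect potentiation. Beta-arrestin recruitment was read as enzyme-fragment luminescence after 1 h at ambient temperature. Full response was set by 57 uM dopamine.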
D2 PAM-2 – HTS Assay for Positive Allosteric Modulators of the Human D2 Dopamine Receptor: Primary Screen for Potentiators; HEK293 T-REx D2, calcium flux, EC20 dopamine potentiation; D(2) dopamine receptor (Homo sapiens), P14416; actives 0.34% (n = 340,000); potentiation, % at 10 µM;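 active = potentiation over 3 SD above the plate norm, cut at about 30% in these data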; note: 0% is about no effect
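Calcium flux readout, no-wash dye, 1 read/s. Inducible HEK293 Trex D2 line, overnight 30 C. Compound alone 180 s (agonist flags), then EC20 dopamine, another 180 s to score potentiation.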
The depositor's hits bear a star; ? = inconclusive; . = no result shown. Hits are enriched below; roughly 2.4% of the tested compounds scored in any of these assays.

SMILES	D2 ag-1	D2 antag	D2 ag-2	D2 PAM-1	D2 PAM-2
Oc1ccc(-c2nc3ccc4ccccc4c3c3c2CCC3)cc1O	8.1	10.3	1.7	22.1	14.0
COc1ccc(C2=NS(=O)(=O)N(C)C(C(=O)Nc3ccc4c(c3)OCO4)=C2)cc1	-3.1	64.2*	0.5	-9.9	-9.7
COc1ccc(Cl)cc1C(=O)NNC(=S)NC(=O)c1ccc(F)c(F)c1	-3.8	40.4*	29.9	-7.1	-2.9
COCCn1nnnc1CN1CCN(c2cccc(C(F)(F)F)c2)CC1	-1.3	18.6	0.1	1.8	4.6
CCCN(Cc1nnc(-c2cccs2)o1)C(=O)CN1C(=O)NC2(CCCCC2)C1=O	-1.7	31.4*	0.9	-1.0	2.2
CCOC(=O)C1(Cc2ccccc2)CCN(Cc2cnn(-c3ccccc3)c2)CC1	-5.1	33.3*	-1.0	-16.7	-18.3
CCCCNC(=O)c1sc(=S)n2c1[nH]c(=O)c1ccccc12	-7.1	32.7*	7.9	-19.4	-0.9
COC(=O)c1c(-c2cccs2)csc1NC(=O)CN1CCOCC1	-4.2	-14.6	0.8	-13.5	33.0*
COc1ccc(NC(=O)C2(C)CCN2C(=O)CC2CCCC2)cc1OC (stereo not given)	6.1	.	.	0.2	.
COc1ccc(N2CCN(CC(O)COc3ccc(F)cc3)CC2)cc1 (stereo not given)	-0.5	-12.7	-0.3	-13.1	0.3
NNC(=O)CNS(=O)(=O)c1ccc([N+](=O)[O-])cc1	7.0	49.1*	2.1	15.4	8.4
CC1=Nc2ccc(Br)cc2C(c2ccccc2)N1CC(=O)NN (stereo not given)	-6.2	36.1*	-2.1	-4.9	-25.0
CC1=NN(c2cccc(F)c2)C(=O)/C1=C/c1ccc(N(C)C)cc1	0.8	31.6*	-0.2	-18.5	-21.3
CCCNC(=O)c1ccc2c(=O)c(O)c(-c3ccc(F)cc3)[nH]c2c1	1.8	.	.	1.0	.
O=C(Nc1ccc(Br)cc1F)c1nc[nH]c1C(=O)N1CCc2ccccc2C1	-2.0	.	.	.	.
Cc1ccsc1/C=N/NC(=O)c1cccs1	-1.3	1.7	0.5	-10.7	7.0
CCN(CC)c1ccc(NC(=O)c2cccc(OC)c2)c(C)c1	-2.8	2.8	0.0	-8.1	9.7
Cc1ccc(NC(=O)c2cccc(-n3cnnn3)c2)cc1Cl	-5.0	22.6	-0.5	-1.9	5.8
CCN1C(=O)OC2(CCCCC2)C1(C)O (stereo not given)	.	6.6	0.3	.	40.5*
CCN(CC)CCNC(=O)c1cc2c(=O)n(C)c3ccccc3c2n1C	-1.8	37.0*	0.1	-12.7	15.3
COc1ccc(NS(=O)(=O)c2cc(NC(=O)c3ccc(=O)[nH]n3)ccc2N2CCOCC2)cc1	-3.5	10.8	0.7	-1.4	-5.2
Cc1ccc2[nH]c(CSc3nnc(C)s3)cc(=O)c2c1	.	.	0.5	.	-4.5
COc1cc(CNc2cccc(C(=O)O)c2)cc(Br)c1OCC(=O)NC(C)(C)C	-1.2	59.7*	-1.3	4.4	9.4
[NH-]c1ncnc2c1N=C[N+]2=CC=CCO	-10.0	-21.9	0.3	-0.4	-9.0
CCN(C(=O)c1cc2c(s1)-c1c(C)cccc1OC2)c1cc(C)ccc1C	.	.	.	.	13.8
SMILES	D2 ag-1	D2 antag	D2 ag-2	D2 PAM-1	D2 PAM-2
CN=C1S/C(=C\c2cccc(Cl)c2Cl)C(=O)N1C	-7.0	.	.	-16.5	.
CC(=O)c1c(C)[nH]c(C(=O)CSc2nnc(-c3ccco3)o2)c1C	3.0	-10.2	0.1	-2.7	8.0
O=C(Nc1nnc2n1CCS2)c1ccc(F)cc1F	.	.	1.7	.	-4.2
COc1ccccc1C(=O)NNC(=O)c1ccc(O)cc1	-1.0	.	.	0.6	.
COc1cccc(CNC(=O)CCC2CCCN(C/C=C/c3ccccc3OC)C2)c1 (stereo not given)	-2.1	32.5*	0.6	-31.7	-16.6
CCOc1ccc(CNCCN2CCCC2)cc1	-3.9	74.1*	0.6	-14.4	-18.7
CCN1CCN(CCOc2ccccc2-c2ccccc2)CC1	-5.1	86.8*	-0.1	-4.1	-23.5
CC(=O)[C@@]1(O)CC[C@H]2[C@@H]3CCC4=CC(=O)CC[C@]4(C)[C@H]3[C@@H](O)C[C@@]21C	-4.7	22.2	-0.6	8.9	-7.7
Cc1c(C(=O)Nc2ccc3c(c2)OCO3)sc2nc(-c3ccccc3)cn12	-0.9	66.7*	0.1	-14.2	.
Cc1nc(N2CCOCC2)[nH]c(=O)c1C(O)C(Cl)(Cl)Cl (stereo not given)	-4.3	48.1*	0.7	-7.7	-4.3
Cn1c(=O)c(C(=O)COC(=O)c2cc(-c3ccccc3)nc3ccccc23)c(N)n(Cc2ccccc2)c1=O	.	30.6*	2.9	.	-5.5
CCOC(=O)N1CCc2c(sc3c2C(=O)NC(c2cc(OC)c(OC)c(OC)c2)N3)C1 (stereo not given)	.	.	.	.	12.8
COC(=O)C(C)Sc1nnc(SC(C)C(=O)OC)s1 (stereo not given)	-3.0	39.7*	-1.3	-13.7	21.4
CC(C)(CO)N=C1NS(=O)(=O)c2cc([N+](=O)[O-])ccc21	?	15.2	0.1	90.3*	0.2
Cc1cc(=O)n(C(C)(C)C)c(=O)n1Cc1ccccc1	-6.0	-0.3	-2.1	-6.8	5.5
Cc1cc(C(=O)NCCCN2CCN(c3cc(Cl)ccc3C)CC2)n(-c2ccccc2)n1	-1.1	47.2*	-2.1	-10.2	-27.9
CC1(C(=O)NS(=O)(=O)Cc2ccccc2C(F)(F)F)CCN1C(=O)Cc1ccsc1 (stereo not given)	-4.2	.	.	-3.4	.
N#C/C(=C\c1c(N2CCOCC2)nc2ccccn2c1=O)C(=O)NC1CCS(=O)(=O)C1 (stereo not given)	-2.7	38.1*	-0.7	-8.5	12.1
Cc1nc(SCC(=O)Nc2ccccc2Cl)oc1C	-1.1	31.2*	0.0	4.5	0.0
COc1cc(OC)c(NC(=O)c2cc(C)nc3c2c(C)nn3-c2ccc(C)cc2)cc1Cl	.	.	.	.	5.3
Cc1c(Br)c([N+](=O)[O-])nn1C(C)C(=O)Nc1ccc2c(c1)OCO2 (stereo not given)	-1.8	40.4*	0.0	-12.6	4.5
COc1ccc(C(=O)OCC(=O)N2CCN(C(=O)c3ccco3)CC2)c(OC)c1OC	0.3	.	.	-6.8	.
COc1ccc(CNC(=O)COC(=O)c2n[nH]c3ccccc23)cc1	-2.4	1.0	0.7	19.9	-8.0
COc1cc2ccccc2cc1C(=O)OCC(=O)c1c(N)n(C)c(=O)n(C)c1=O	-1.3	52.1*	0.4	-21.1	1.1

Bioassay records (PubChem BioAssay)
